Results: PubChem BioAssay AID952 (NMMLSC, 2007)
Among all 190,000 compounds or so, about 45 (0.02%) were called active. The list is a sample of the results. A number with no mark means an inactive call. No stated cut-off is given here; in the data, active means inhibition above about 40%.

target: Bcl-2-like protein 2 (Homo sapiens) (UniProt Q92843); assay: Bcl-W/Bim complex disruptors – biochemical, multiplexed, bead-based flow cytometry, primary screen (AID 952); conditions: Bim peptide-Bcl-W binding, at 10 µM, active compounds read high;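 further: 0% = bound tracer without compound and 100% = peptide blocker; higher means less fluorescent Bim peptide bound to Bcl-W beads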
Sequence (Q92843 whole entry, looked up): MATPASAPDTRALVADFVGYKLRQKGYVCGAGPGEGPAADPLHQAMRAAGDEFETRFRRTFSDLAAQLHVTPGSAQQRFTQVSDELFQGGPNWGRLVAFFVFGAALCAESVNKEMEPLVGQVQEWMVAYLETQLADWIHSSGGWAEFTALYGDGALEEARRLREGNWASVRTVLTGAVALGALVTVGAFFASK

Row | Structure (SMILES) | inhibition [%]
1 | CNC(=O)/C(C#N)=C/c1c(F)cccc1Cl | -2
2 | CCn1ncc(CNC(=O)C2(C)CC2(Br)Br)c1C (stereo unspecified) | -4
3 | Cc1ccc(N(C(=O)C(F)(F)F)C(C(=O)NC2CCCCC2)c2ccncc2)cc1C (stereo unspecified) | -1
4 | N#Cc1cccc(Nc2c3c(nc4ccccc24)CCCC3)c1 | 4
5 | COc1ccc(Cl)cc1NC(=O)CN(C)Cc1ccc(OC)c(OC)c1 | -4
6 | NC(=O)CC[C@@H]1NC(=O)[C@H](CO)NC(=O)c2cc([N+](=O)[O-])cc(I)c2NCC[C@@H](C(N)=O)NC1=O | 0
7 | O=C(/C=C/c1ccc(N2CCOCC2)cc1)c1ccccc1 | -4
8 | CCCC(C)C(=O)OCC(=O)Nc1c(Br)cc(C)cc1Br (stereo unspecified) | 0
9 | O=S(=O)(c1ccc(F)cc1)N1CCN(C(=S)NC2CCCC2)CC1 | 0
10 | COc1cc2c(cc1NC(=O)COC(=O)/C=C/c1ccccc1)oc1ccccc12 | -7
11 | Cc1ccc(N(C(=O)c2sc(C)nc2C)C(C(=O)NC(C)(C)C)c2ccncc2)cc1 (stereo unspecified) | -1
12 | COc1ccc(C(=O)CSc2nnc(NC(=O)C3CC(=O)N(c4cccc(OC)c4)C3)s2)cc1 (stereo unspecified) | -2
13 | O=C(Nn1c(-c2ccc(Cl)cc2)nc2ccccc2c1=O)c1cccnc1Cl | 10
14 | Cc1cc(OCCCN2CCN(Cc3ccccc3)CC2)ccc1[N+](=O)[O-] | 0
15 | COc1ccc(Nc2ncc(F)c(N3CCOCC3)n2)cc1 | -1
16 | CCCCCOc1ccc(/C=C/C(=O)NCCc2nc3ccccc3[nH]2)cc1OC | -7
17 | CCCC/C(C)=N/NC(=O)NC1CCCCC1 | -3
18 | COc1ccnc(Oc2ccccc2)c1-c1ncn[nH]1 | -1
19 | N=c1n(CCc2ccccc2)c2ccccc2n1Cc1ccccc1F | -6
20 | COc1ccccc1NC(=S)N1CCN(C(c2ccccc2)c2ccccc2)CC1 | 1
21 | O=C(c1ccncc1)N1CCN(c2ccc3ccccc3n2)CC1 | 0
22 | Cc1ccc(C(=O)Oc2coc(CSc3nnc(NC(=O)c4cccs4)s3)cc2=O)cc1C | -6
23 | COc1ccc(NC(=O)C(=O)NCC(=O)Nc2cccc(C(F)(F)F)c2)cc1 | 1
24 | CCN(CC)C(=O)CS(=O)CC(=O)Nc1cc(OCCOC)c(Cl)cc1Cl (stereo unspecified) | -1

Row | Structure (SMILES) | inhibition [%]
25 | Brc1cc(/C=N/n2cnnc2)oc1Br | -2
26 | CCc1ccc(CN(C)C(=O)CCc2nnc(-c3ccc(-c4ccccc4)cc3)o2)nc1 | 1
27 | CC(C)N(Cc1ccccc1)C(=O)COC(=O)c1cnccn1 | -1
28 | COCC(C)n1c(C)cc(C(=O)CSc2cc(C)c3ccccc3n2)c1C (stereo unspecified) | -6
29 | O=C(c1cccs1)n1nc(NCc2ccccc2)nc1NCc1ccccc1 | 0
30 | Cc1ccc(NCc2n[nH]c(=S)n2-c2ccccc2)cc1Cl | 0
31 | Cc1cc2nc(C(F)(F)F)cc(-c3cccs3)n2n1 | 0
32 | O=C1Oc2ccccc2C(=O)/C1=C/c1ccccc1O | 0
33 | Cc1ccc(/C=C/C(=O)Nc2cc(S(=O)(=O)N3CCCCCC3)ccc2OCC(F)(F)F)o1 | -2
34 | Cc1ccc(C2CC(c3cccc(NS(C)(=O)=O)c3)=NN2S(C)(=O)=O)cc1 (stereo unspecified) | -1
35 | COCCn1c(=O)[nH]c(=O)c2cc(C(=O)c3cc(OC)ccc3O)cnc21 | -3
36 | CC1(C)CC(=O)C=C(N2CCOCC2)C1 | -2
37 | Cc1cc(OCCCC(=O)NCCN2C(=O)S/C(=C\c3cccnc3)C2=O)ccc1Cl | -3
38 | O=C(N/N=C/c1ccc(OCc2ccccc2)cc1)c1ccc(O)cc1 | 0
39 | CC(C)C(O)C1CCN(Cc2nc(Cc3ccccc3Cl)no2)CC1 (stereo unspecified) | 1
40 | CSc1ccc(/C=C/C(=O)NC23CC4CC(CC(C4)C2)C3)cc1 | -2
41 | CN1CCN(/N=C/c2ccc(-c3ccc([N+](=O)[O-])cc3)o2)CC1 | 3
42 | Cc1ccnc(NC(=O)CCCOc2ccccc2)c1 | -1
43 | Cc1ccc(CCCOC(=O)C[N+]2(C)CCCC2)cc1 | 3
44 | COc1ccc(-c2csc3ncnc(Oc4ccc5c(C)cc(=O)oc5c4)c23)cc1 | -9
45 | CCn1c(SCc2ccccc2)nc2c(c1=O)SCC2 | -2
46 | CCOC(=O)C1=C(CN2CCCCCC2)NC(=O)NC1c1cccc([N+](=O)[O-])c1 (stereo unspecified) | -2
47 | FC(F)Oc1ccccc1NC(=S)Nc1cccc(Cl)c1Cl | -3
48 | CCC(C)NC(=O)c1ccc(N2CCC3(CC2)OCCO3)c([N+](=O)[O-])c1 (stereo unspecified) | -1

Row | Structure (SMILES) | inhibition [%]
49 | C=C(C)C1CC=C(C)/C(=N\NC(=O)CNc2ccccc2OC)C1 (stereo unspecified) | 0
50 | NCCCC[C@@H]1NC(=O)[C@H](CCC(=O)O)NC(=O)c2cc([N+](=O)[O-])cc(I)c2NCC[C@@H](C(N)=O)NC1=O | 2
51 | Cc1nnc(SCC(=O)N2CCOCC2)[nH]c1=O | -4
52 | OCCC1CN(Cc2ccc(Oc3ncccn3)cc2)CCN1CCc1ccccc1 (stereo unspecified) | -3
53 | Cc1[nH]c2ccccc2c1/C=N\NC(=O)Cn1nnc(-c2ccccc2)n1 | -6
54 | CCOC(=O)C1=NOC(Cn2cc(C(C)=O)c(=O)[nH]c2=O)C1 (stereo unspecified) | -3
55 | CN(C)c1ccc(Nc2c3c4c(cccc4n(C)c2=O)C(=O)c2ccccc2-3)cc1 | 14
56 | C1CC1Cc1noc(CN2CCN(CC3CC3)CC2)n1 | -3
57 | COC(=O)c1nn(-c2cccc(Cl)c2)ccc1=O | 1
58 | O=C(CC1C(=O)NCCN1CC(c1ccccc1)c1ccccc1)NCCc1cn[nH]c1 (stereo unspecified) | -4
59 | O=C(CCN1C(=O)c2ccccc2C1=O)NCCCn1ccnc1 | 0
60 | Cc1cc(C)c2c(n1)sc1c(=O)n(-c3ccccc3)c(=O)[nH]c12 | -3
61 | Cc1ccccc1NS(=O)(=O)CCCCC(Cl)(Cl)Cl | 0
62 | COc1ccc(NS(=O)(=O)c2ccc(NC(=O)c3ccc(N(C)S(C)(=O)=O)cc3)cc2)cc1 | -8
63 | CCc1ccc(-n2c(SCc3cc(=O)n4cc(Br)ccc4n3)nc3[nH]ncc3c2=O)cc1 | -4
64 | COCCNC(=O)C(c1ccc(O)cc1)N(C(=O)CCC(=O)Nc1nccs1)c1ccc(C)cc1 (stereo unspecified) | -3
65 | O=C(CN1CCN(S(=O)(=O)c2ccc(Br)cc2)CC1)Nc1ccccc1C(=O)c1ccccc1 | -9
66 | O=C(NCC1COc2ccccc2O1)C1(c2ccccc2)CCCC1 (stereo unspecified) | -1
67 | OCCCC1CCCCN1Cc1nc(Cc2ccccc2Cl)no1 (stereo unspecified) | 4
68 | CCOC(=O)/C(=N\Nc1cc(Cl)ccc1Cl)N1CCN(C)CC1 | -5
69 | COC(=O)c1c(NC(=O)CN(c2ccc(C)c(C)c2)S(C)(=O)=O)sc2c1CCCC2 | -6
70 | Cc1ccc(S(=O)(=O)N2CCCC2C(=O)OCc2nc3sc(C)c(C)c3c(=O)[nH]2)cc1 (stereo unspecified) | -3
71 | CN(C)c1nc(N)nc(Cn2nnc(-c3ccc(C(F)(F)F)cc3)n2)n1 | -5
72 | CC(=O)N/N=C/c1cc2c(cc1[N+](=O)[O-])OCO2 | -2

Row | Structure (SMILES) | inhibition [%]
73 | O=C(CN1CCN(C(=S)NC2CCCC2)CC1)Nc1ccc(Oc2ccccc2)cc1 | -12
74 | Cc1ccc2nsnc2c1NC(=O)c1ccccc1[N+](=O)[O-] | 0
75 | CC(C)N1CCC(N2CCN(Cc3cccnc3)CC2CCO)CC1 (stereo unspecified) | -4
76 | CCN(CCCNC(=O)CCn1c(=O)[nH]c2ccsc2c1=O)c1ccccc1 | 1
77 | O=C(COC(=O)c1ccccc1C(=O)N1CCN(c2ccccc2)CC1)NCc1ccccc1 | -3
78 | O=C(CCCO)N/N=C/c1cc(Br)ccc1O | -3
79 | CC(C)(C)CN1CCNC(=O)C1CC(=O)NC1Cc2ccccc2C1 (stereo unspecified) | 1
80 | COc1ccc(C(=O)N2CCC(C(=O)Nc3ccc(C)cc3)CC2)cc1 | -1
81 | N#Cc1ccc(-c2nc3cc(C#N)c(C#N)cc3nc2-c2ccccc2)cc1C#N | 0
82 | COc1ccc(NC(=S)SC)cc1OC | -2
83 | O=C(N/N=C/c1ccc([N+](=O)[O-])o1)c1cccc(S(=O)(=O)N2CCOCC2)c1 | 0
84 | C=CCOC(=O)C1=C[C@@H](c2ccccc2)C[C@@H](OCc2ccc(CO)cc2)O1 | 0
85 | CCC(C)(C)NC(=O)CN(C(=O)CCC(=O)Nc1cc(C)ccn1)c1ccc2c(c1)OCCO2 | 1
86 | Cn1c(=NC(=O)c2ccc3c(c2)OCCO3)sc2cc(S(C)(=O)=O)ccc21 | -1
87 | Cn1nc(-c2ccccc2)c(CO)c1Sc1ccccc1 | -2
88 | Cc1cc(C)c(S(=O)(=O)N2CCOCC2)cc1C | 0
89 | Cc1cccc(C(=O)N2CCc3c([nH]c4ccccc34)C2CC(C)C)n1 (stereo unspecified) | 3
90 | CN(C)S(=O)(=O)c1ccc2oc(SCC(=O)Nc3ccccc3F)nc2c1 | 0
91 | O=C(NNC(=O)c1ccccc1[N+](=O)[O-])Nc1ccccc1C(F)(F)F | 0
92 | Cc1cc(C(=O)NNC(=S)Nc2ccccc2C)cs1 | 0
93 | COC(=O)c1ccccc1NC(=O)C1CC(=O)N(c2ccc(OC)cc2)C1 (stereo unspecified) | 0
94 | Cc1noc(C)c1S(=O)(=O)N(C)Cc1ccccc1 | -1
95 | CNCC(O)CN1CCN(c2ccccc2OC)CC1 (stereo unspecified) | -1
96 | Cc1ccc(CCCOC(=O)C[N+]2(C)CCCCC2)cc1 | 0
